# Results from PubChem BioAssay AID1159580 (chemical genetic matrix, 2015).
# The whole screen tested about 5,500 compounds, of which about 2,000 (36%) were called active. Roughly 18% stayed inconclusive and do not appear here. The list shows a part of the results. Values without a mark were called inactive. Cut-off read from the data, not from the text of the source: active = normalized growth mostly below about 0.91 (no sharp cut-off); inconclusive = no clear call, values can overlap the other calls; inactive = mostly above about 0.92.
# Test: chemical genetic growth profiling, strain panel (AID 1159580);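 note: tested at 20 µM; growth read once vehicle control cultures reached saturation at 30 °C; 1 = growth at the plate median or of vehicle wells; lower values mean less growth of the strain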
# Conditions: growth OD
compound,measurement,setting,value
CC(C)c1c(O)ccc2c1CCC1C(C)(C)CCC[C@]21C (some centres not stated),normalized growth,"S. cerevisiae deletion strains, locus YJR066W, strain TOR1, active compounds read low",0.709 (active)
same,normalized growth,"S. cerevisiae deletion strains, locus YKL009W, strain mrt4, active compounds read low",0.822 (active)
same,normalized growth,"S. cerevisiae deletion strains, locus YKL068W, active compounds read low",1.03
same,normalized growth,"S. cerevisiae deletion strains, locus YKL085W, strain MDH1 (second series), active compounds read low",0.358 (active)
same,normalized growth,"S. cerevisiae deletion strains, locus YKL085W, strain MDH1, active compounds read low",0.358 (active)
same,normalized growth,"S. cerevisiae deletion strains, locus YKL160W, strain elf1, active compounds read low",0.729 (active)
same,normalized growth,"S. cerevisiae deletion strains, locus YKL190W, strain CNB1, active compounds read low",0.0594 (active)
same,normalized growth,"S. cerevisiae deletion strains, locus YKR001C, strain vps1, active compounds read low",0.0785 (active)
same,normalized growth,"S. cerevisiae deletion strains, locus YKR026C, strain gcn3, active compounds read low",0.993
same,normalized growth,"S. cerevisiae deletion strains, locus YKR091W, strain srl3, active compounds read low",0.78 (active)
same,normalized growth,"S. cerevisiae deletion strains, locus YLL001W, strain dnm1, active compounds read low",0.819 (active)
same,normalized growth,"S. cerevisiae deletion strains, locus YLL026W, active compounds read low",0.263 (active)
same,normalized growth,"S. cerevisiae deletion strains, locus YLL041C, strain sdh2, active compounds read low",0.55 (active)
same,normalized growth,"S. cerevisiae deletion strains, locus YLR027C, strain aat2, active compounds read low",0.254 (active)
same,normalized growth,"S. cerevisiae deletion strains, locus YLR039C, strain RIC1, active compounds read low",0.127 (active)
same,normalized growth,"S. cerevisiae deletion strains, locus YLR058C, strain SHM2, active compounds read low",0.104 (active)
same,normalized growth,"S. cerevisiae deletion strains, locus YLR102C, strain apc9, active compounds read low",0.214 (active)
same,normalized growth,"S. cerevisiae deletion strains, locus YLR113W, strain HOG1, active compounds read low",0.3 (active)
same,normalized growth,"S. cerevisiae deletion strains, locus YLR221C, strain rsa3, active compounds read low",0.337 (active)
same,normalized growth,"S. cerevisiae deletion strains, locus YLR258W, strain gsy2, active compounds read low",0.343 (active)
same,normalized growth,"S. cerevisiae deletion strains, locus YLR262C, strain YPT6 (second series), active compounds read low",0.146 (active)
same,normalized growth,"S. cerevisiae deletion strains, locus YLR268W, strain sec22, active compounds read low",0.191 (active)
same,normalized growth,"S. cerevisiae deletion strains, locus YLR320W, strain mms22, active compounds read low",0.22 (active)
same,normalized growth,"S. cerevisiae deletion strains, locus YLR342W, strain FKS1 (second series), active compounds read low",0.139 (active)
same,normalized growth,"S. cerevisiae deletion strains, locus YLR342W, strain FKS1, active compounds read low",0.43 (active)
same,normalized growth,"S. cerevisiae deletion strains, locus YLR357W, strain rsc2, active compounds read low",1.14
same,normalized growth,"S. cerevisiae deletion strains, locus YLR370C, strain arc18, active compounds read low",1.06
same,normalized growth,"S. cerevisiae deletion strains, locus YLR371W, strain rom2, active compounds read low",0.186 (active)
same,normalized growth,"S. cerevisiae deletion strains, locus YLR384C, strain iki3, active compounds read low",1.01
same,normalized growth,"S. cerevisiae deletion strains, locus YLR418C, strain cdc73, active compounds read low",0.125 (active)
same,normalized growth,"S. cerevisiae deletion strains, locus YML016C, strain PPZ1, active compounds read low",0.438 (active)
same,normalized growth,"S. cerevisiae deletion strains, locus YML032C, strain rad52, active compounds read low",0.315 (active)
same,normalized growth,"S. cerevisiae deletion strains, locus YML120C, strain ndi1, active compounds read low",0.235 (active)
same,normalized growth,"S. cerevisiae deletion strains, locus YML124C, strain tub3, active compounds read low",0.241 (active)
same,normalized growth,"S. cerevisiae deletion strains, locus YMR058W, strain fet3, active compounds read low",0.968
same,normalized growth,"S. cerevisiae deletion strains, locus YMR078C, strain ctf18, active compounds read low",0.211 (active)
same,normalized growth,"S. cerevisiae deletion strains, locus YMR125W, strain sto1, active compounds read low",0.928
same,normalized growth,"S. cerevisiae deletion strains, locus YMR129W, active compounds read low",0.692 (active)
same,normalized growth,"S. cerevisiae deletion strains, locus YMR205C, strain PFK2, active compounds read low",0.305 (active)
same,normalized growth,"S. cerevisiae deletion strains, locus YMR223W, strain ubp8, active compounds read low",0.21 (active)
same,normalized growth,"S. cerevisiae deletion strains, locus YMR231W, strain pep5, active compounds read low",0.93
same,normalized growth,"S. cerevisiae deletion strains, locus YMR307W, strain GAS1, active compounds read low",0.179 (active)
same,normalized growth,"S. cerevisiae deletion strains, locus YNL067W, strain RPL9B, active compounds read low",0.279 (active)
same,normalized growth,"S. cerevisiae deletion strains, locus YNL071W, strain lat1, active compounds read low",0.13 (active)
same,normalized growth,"S. cerevisiae deletion strains, locus YNL128W, strain TEP1, active compounds read low",0.205 (active)
same,normalized growth,"S. cerevisiae deletion strains, locus YNL183C, strain NPR1, active compounds read low",0.627 (active)
same,normalized growth,"S. cerevisiae deletion strains, locus YNL209W, strain ssb2, active compounds read low",0.689 (active)
same,normalized growth,"S. cerevisiae deletion strains, locus YNL233W, strain BNI4, active compounds read low",0.0951 (active)
same,normalized growth,"S. cerevisiae deletion strains, locus YNL248C, strain rpa49, active compounds read low",0.989
same,normalized growth,"S. cerevisiae deletion strains, locus YNL250W, strain rad50, active compounds read low",0.786 (active)
same,normalized growth,"S. cerevisiae deletion strains, locus YNL271C, strain bni1, active compounds read low",0.74 (active)
same,normalized growth,"S. cerevisiae deletion strains, locus YNL298W, strain CLA4, active compounds read low",0.636 (active)
same,normalized growth,"S. cerevisiae deletion strains, locus YNL307C, strain MCK1, active compounds read low",0.0705 (active)
same,normalized growth,"S. cerevisiae deletion strains, locus YNL322C, strain KRE1 (second series), active compounds read low",1.03
same,normalized growth,"S. cerevisiae deletion strains, locus YNL322C, strain KRE1, active compounds read low",0.0898 (active)
same,normalized growth,"S. cerevisiae deletion strains, locus YNR049C, strain mso1, active compounds read low",0.994
same,normalized growth,"S. cerevisiae deletion strains, locus YNR052C, strain pop2, active compounds read low",0.313 (active)
same,normalized growth,"S. cerevisiae deletion strains, locus YOL006C, strain TOP1, active compounds read low",0.227 (active)
same,normalized growth,"S. cerevisiae deletion strains, locus YOL012C, strain htz1",0.469
same,normalized growth,"S. cerevisiae deletion strains, locus YOL147C, strain pex11, active compounds read low",0.131 (active)
same,normalized growth,"S. cerevisiae deletion strains, locus YOR001W, strain rrp6, active compounds read low",0.556 (active)
same,normalized growth,"S. cerevisiae deletion strains, locus YOR061W, strain CKA2, active compounds read low",0.173 (active)
same,normalized growth,"S. cerevisiae deletion strains, locus YOR069W, strain VPS5, active compounds read low",0.372 (active)
same,normalized growth,"S. cerevisiae deletion strains, locus YOR070C, strain gyp1, active compounds read low",0.157 (active)
same,normalized growth,"S. cerevisiae deletion strains, locus YOR080W, strain dia2, active compounds read low",0.685 (active)
same,normalized growth,"S. cerevisiae deletion strains, locus YOR083W, strain WHI5, active compounds read low",0.424 (active)
same,normalized growth,"S. cerevisiae deletion strains, locus YOR106W, strain vam3, active compounds read low",0.274 (active)
same,normalized growth,"S. cerevisiae deletion strains, locus YOR136W, strain idh2, active compounds read low",0.287 (active)
same,normalized growth,"S. cerevisiae deletion strains, locus YOR144C, strain elg1, active compounds read low",0.295 (active)
same,normalized growth,"S. cerevisiae deletion strains, locus YOR184W, strain ser1, active compounds read low",0.134 (active)
same,normalized growth,"S. cerevisiae deletion strains, locus YOR231W, strain MKK1, active compounds read low",0.366 (active)
same,normalized growth,"S. cerevisiae deletion strains, locus YOR265W, strain rbl2, active compounds read low",0.31 (active)
same,normalized growth,"S. cerevisiae deletion strains, locus YOR270C, strain vph1, active compounds read low",0.632 (active)
same,normalized growth,"S. cerevisiae deletion strains, locus YOR290C, strain snf2, active compounds read low",0.712 (active)
same,normalized growth,"S. cerevisiae deletion strains, locus YOR316C, strain cot1, active compounds read low",0.263 (active)
same,normalized growth,"S. cerevisiae deletion strains, locus YPL051W, strain arl3, active compounds read low",0.322 (active)
same,normalized growth,"S. cerevisiae deletion strains, locus YPL078C, strain atp4, active compounds read low",0.925
same,normalized growth,"S. cerevisiae deletion strains, locus YPL106C, strain sse1, active compounds read low",0.815 (active)
same,normalized growth,"S. cerevisiae deletion strains, locus YPL240C, strain hsp82, active compounds read low",0.29 (active)
same,normalized growth,"S. cerevisiae deletion strains, locus YPL241C, strain CIN2, active compounds read low",0.166 (active)
same,normalized growth,"S. cerevisiae deletion strains, locus YPL256C, strain CLN2, active compounds read low",0.521 (active)
same,normalized growth,"S. cerevisiae deletion strains, locus YPR119W, strain clb2, active compounds read low",0.187 (active)
same,normalized growth,"S. cerevisiae deletion strains, locus YPR141C, strain kar3, active compounds read low",1.01
same,normalized growth,"S. cerevisiae deletion strains, locus YPR163C, strain tif3, active compounds read low",0.187 (active)
same,normalized growth,"S. cerevisiae deletion strains, locus YPR167C, strain met16, active compounds read low",0.139 (active)
same,normalized growth,"S. cerevisiae deletion strains, strain wtn01, active compounds read low",0.132 (active)
same,normalized growth,"S. cerevisiae strains, strain wild type, active compounds read low",0.0726 (active)
